According to the supplement of paper PMC8975748:
Counter-ions that a name gives are not always drawn. ± gives the standard deviation of the averaged measurements.

What follows are molecules tested on Saccharomyces cerevisiae BY4741 SeMeCo community (assay: mean cell size (pixel area) (pixels); higher = larger cells). Settings: 10 µM; 24 h; SM minimal medium.
Outline: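 Yeast cells were fixed with paraformaldehyde, imaged by automated confocal microscopy and analysed in Harmony to obtain mean cell pixel area per well. They came from a four-plasmid fluorescent Saccharomyces cerevisiae BY4741 community, each plasmid complementing one auxotrophy and carrying a fluorescent marker. Before imaging, 70 µl of culture at OD600 = 0.3 was incubated for 24 h in SM medium in 384-well plates predosed acoustically with drug (final 10 µM). Values are means of 3 replicates. Same SeMeCo high-content imaging drug screen: Selleck FDA-approved drugs at 10 µM, 24 h in SM medium, 384-well plates, 3 replicates.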

| SMILES | mean cell size |
| --- | --- |
| CCCN[C@H]1CCc2nc(N)sc2C1 [Pramipexole] | 12.3 ± 0.16 |
| CO[C@H]1C[C@@H]2CC[C@@H](C)[C@@](O)(O2)C(=O)C(=O)N2CCCC[C@H]2C(=O)O[C@H]([C@H](C)C[C@@H]2CC[C@@H](OP(C)(C)=O)[C@H](OC)C2)CC(=O)[C@H](C)/C=C(\C)[C@@H](O)[C@@H](OC)C(=O)[C@H](C)C[C@H](C)/C=C/C=C/C=C/1C [Ridaforolimus (Deforolimus, MK-8669)] | 14.2 ± 0.11 |
| Clc1ccc(COC(Cn2ccnc2)c2ccc(Cl)cc2Cl)c(Cl)c1 (stereo not given) [Miconazole] | 12.5 ± 0.13 |
| NCCc1ccc(O)c(O)c1 [Dopamine HCl] | 12.4 ± 0.15 |
| CC1(C)S[C@@H]2[C@H](NC(=O)[C@H](N)c3ccccc3)C(=O)N2[C@H]1C(=O)OCOC(=O)[C@@H]1N2C(=O)C[C@H]2S(=O)(=O)C1(C)C [Sultamicillin Tosylate] | 12.28 ± 0.1 |
| CCN1CCCC1CNC(=O)c1cc(S(=O)(=O)CC)c(N)cc1OC (stereo not given) [Amisulpride] | 12.4 ± 0.13 |
| O=C(O)c1cn(C2CC2)c2cc(N3CCNCC3)c(F)cc2c1=O [Ciprofloxacin hydrochloride hydrate] | 12.4 ± 0.27 |
| CCn1cc(C(=O)O)c(=O)c2cc(F)c(N3CCN(C)CC3)cc21 [Pefloxacin Mesylate] | 12.48 ± 0.059 |
| CC(C)[C@H](N)C(=O)OCC(CO)OCn1cnc2c(=O)[nH]c(N)nc21 (stereo not given in full) [Valganciclovir HCl] | 12.7 ± 0.14 |
| CN[C@H](CC(C)C)C(=O)N[C@H]1C(=O)N[C@@H](CC(N)=O)C(=O)N[C@H]2C(=O)N[C@H]3C(=O)N[C@H](C(=O)N[C@H](C(=O)O)c4cc(O)cc(O)c4-c4cc3ccc4O)[C@H](O)c3ccc(c(Cl)c3)Oc3cc2cc(c3O[C@@H]2O[C@H](CO)[C@@H](O)[C@H](O)[C@H]2O[C@H]2C[C@](C)(N)[C@H](O)[C@H](C)O2)Oc2ccc(cc2Cl)[C@H]1O [Vancomycin HCl] | 12.1 ± 0.11 |
| COc1cccc2c1C(=O)c1c(O)c3c(c(O)c1C2=O)C[C@@](O)(C(=O)CO)C[C@@H]3O[C@H]1C[C@H](N)[C@H](O[C@@H]2CCCCO2)[C@H](C)O1 [Pirarubicin] | 12.3 ± 0.17 |
| CC[C@H](C)C(=O)O[C@H]1CCC=C2C=C[C@H](C)[C@H](CC[C@@H]3C[C@@H](O)CC(=O)O3)[C@H]21 [Mevastatin] | 11.6 ± 0.14 |
| CN(C)CCOc1ccc(/C(=C(/CCCl)c2ccccc2)c2ccccc2)cc1 [Toremifene Citrate] | 12.1 ± 0.2 |
| Cc1ncc([N+](=O)[O-])n1CC(C)O (stereo not given) [Secnidazole] | 12.4 ± 0.14 |
| CCc1c2c(nc3ccc(OC(=O)N4CCC(N5CCCCC5)CC4)cc13)-c1cc3c(c(=O)n1C2)COC(=O)[C@]3(O)CC [Irinotecan HCl Trihydrate] | 12.5 ± 0.15 |
| Cc1cc(-c2ccc(/N=N/c3ccc4c(S(=O)(=O)O)cc(S(=O)(=O)O)c(N)c4c3O)c(C)c2)ccc1/N=N/c1ccc2c(S(=O)(=O)O)cc(S(=O)(=O)O)c(N)c2c1O [Evans Blue] | 13.5 ± 0.98 |
| CCCCCOc1ccc(-c2ccc(-c3ccc(C(=O)N[C@H]4C[C@@H](O)[C@@H](O)NC(=O)[C@@H]5[C@@H](O)[C@@H](C)CN5C(=O)[C@H]([C@@H](C)O)NC(=O)[C@H]([C@H](O)[C@@H](O)c5ccc(O)cc5)NC(=O)[C@@H]5C[C@@H](O)CN5C(=O)[C@H]([C@@H](C)O)NC4=O)cc3)cc2)cc1 | 12.6 ± 0.25 |
| O=C1Cc2cc(CCN3CCN(c4nsc5ccccc45)CC3)c(Cl)cc2N1 [Ziprasidone HCl] | 12.2 ± 0.18 |
| CCOC(=O)C1=C(C)NC(C)=C(C(=O)OC)C1c1cccc(Cl)c1Cl (stereo not given) [Felodipine] | 12.57 ± 0.072 |
| CC1(C)S[C@@H]2[C@H](NC(=O)Cc3ccccc3)C(=O)N2[C@H]1C(=O)O [Benzylpenicillin potassium] | 12.1 ± 0.18 |

| SMILES | mean cell size |
| --- | --- |
| CC1(C)S[C@@H]2[C@H](NC(=O)Cc3ccccc3)C(=O)N2[C@H]1C(=O)O.CCN(CC)CCOC(=O)c1ccc(N)cc1 [Penicillin G Procaine] | 12.2 ± 0.22 |
| N[C@@H]1CCCCN(c2c(F)cc3c(=O)c(C(=O)O)cn(C4CC4)c3c2Cl)C1 [Besifloxacin HCl] | 12 ± 0.16 |
| CC[N+](CC)(CC)CCOc1cccc(OCC[N+](CC)(CC)CC)c1OCC[N+](CC)(CC)CC [Gallamine Triethiodide] | 12.6 ± 0.14 |
| Cc1cc(CC(C)CC(C)(C)C)n(O)c(=O)c1 (stereo not given) [Piroctone Olamine] | 12 ± 0.34 |
| O=C(Nc1cccc(C2=NCCN2)c1)Nc1cccc(C2=NCCN2)c1 [Imidocarb dipropionate] | 12.1 ± 0.27 |
| O=C(O)Cc1ccccc1Nc1c(Cl)cccc1Cl [Diclofenac acid] | 12.5 ± 0.047 |
| CCCCc1oc2ccc(NS(C)(=O)=O)cc2c1C(=O)c1ccc(OCCCN(CCCC)CCCC)cc1 [Dronedarone HCl] | 12.24 ± 0.057 |
| COC(=O)C1=C(C)NC(C)=C(C(=O)OCCN(C)Cc2ccccc2)C1c1cccc([N+](=O)[O-])c1 (stereo not given) [Nicardipine HCl] | 12.4 ± 0.28 |
| COc1ccc2c(c1)c(CC(=O)OCC(=O)O)c(C)n2C(=O)c1ccc(Cl)cc1 [Acemetacin] | 12.45 ± 0.094 |
| O=C1CC2(CCCC2)CC(=O)N1CCCCN1CCN(c2ncccn2)CC1 [Buspirone HCl] | 12.4 ± 0.25 |
| C#CCN[C@@H]1CCc2ccccc21 [Rasagiline Mesylate] | 12.49 ± 0.065 |
| CCN1CCN(C(=O)N[C@@H](C(=O)N[C@@H]2C(=O)N3C(C(=O)O)=C(CSc4nnnn4C)CS[C@H]23)c2ccc(O)cc2)C(=O)C1=O [Cefoperazone] | 12.5 ± 0.21 |
| CNS(=O)(=O)CCc1ccc2[nH]cc(C3CCN(C)CC3)c2c1 [Naratriptan HCl] | 12.4 ± 0.17 |
| COc1cc(/C=C/C(=O)N2CCN(CC(=O)N3CCCC3)CC2)cc(OC)c1OC [Cinepazide maleate] | 12.6 ± 0.14 |
| CCOC(=O)c1c(CSc2ccccc2)n(C)c2cc(Br)c(O)c(CN(C)C)c12 [Arbidol HCl] | 12.6 ± 0.16 |
| CCCCCCCCN=C(N)NC(N)=NCc1ccc(Cl)c(Cl)c1 [Olanexidine Hydrochloride semihydrate] | 9.82 ± 0.35 |
| OCCOCCN1CCN(C2=Nc3ccccc3Sc3ccccc32)CC1 [Quetiapine Fumarate] | 12.42 ± 0.12 |
| COc1cccc2c1C(=O)c1c(O)c3c(c(O)c1C2=O)C[C@@](O)(C(C)=O)C[C@@H]3O[C@H]1C[C@H](N)[C@H](O)[C@H](C)O1 [Daunorubicin HCl] | 12.78 ± 0.043 |
| CC(c1cc2ccccc2s1)N(O)C(N)=O (stereo not given) [Zileuton] | 12.6 ± 0.19 |
| COc1cc([C@@H]2c3cc4c(cc3[C@@H](O[C@@H]3O[C@@H]5CO[C@@H](c6cccs6)O[C@H]5[C@H](O)[C@H]3O)[C@H]3COC(=O)[C@H]23)OCO4)cc(OC)c1O [Teniposide] | 12.5 ± 0.04 |
